We go through 29 molecules from the supplement of paper PMC4380459.

The experiment has as its system tubulin (bovine brain). Put plainly: tubulin polymerization end-point dOD, fold change relative to DMSO vehicle; higher = more polymerization (stabilization). As to conditions: 50 µM; 60 min; 37 °C. In a few lines: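 Plates were warmed to 37°C in a Tecan reader and read at 340 nm every minute for 1 hour. Beforehand, bovine brain tubulin (4 mg/ml in G-PEM buffer containing PIPES pH 6.9, MgCl2, EGTA and GTP) from the Cytoskeleton HTS-Tubulin polymerization kit was assembled on ice with compound at a final 50 μM in 0.5% DMSO in 384-well plates. Each value is the end-point change in optical density, expressed as percent fold change relative to DMSO vehicle, with runs scaled using the means and standard deviations of DMSO and reference-control wells.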
For `COc1ccc(OC)c(NC(=O)CSc2nc3cc4c(cc3cc2C)CCC4)c1`, the “tubulin polymerization end-point dOD” value worked out at 20.5%.

On to `Cc1ccc(C)c(NC(=O)CSc2nc3cc4c(cc3cc2C#N)OCO4)c1`, for which the “tubulin polymerization end-point dOD” value was determined as 52.6%.

In the case of `COc1ccc(OC)c(NC(=O)CSc2nc3ccc(OC)cc3cc2C)c1`, the “tubulin polymerization end-point dOD” value was -30.7%.

`Cc1ccc(/C=N/NC(=O)c2ccc3c(c2)OCO3)cc1`: the “tubulin polymerization end-point dOD” value is -38.5%.

As for `CS(=O)(=O)c1ccc(C(=O)Nc2ncc(Cc3cccc(Cl)c3Cl)s2)cc1`, the “tubulin polymerization end-point dOD” value was -8.57%.

On to `COc1ccccc1N1CC[NH+](Cc2c(-c3ccccc3)nc3sccn23)CC1`, for which the “tubulin polymerization end-point dOD” value was -21.9%.

`O=C(Nc1ncc(Cc2ccccc2)s1)c1sc2ccccc2c1Cl`: the “tubulin polymerization end-point dOD” value was -14.2%.

Consider `CSc1ncc(C(=O)Nc2ccc(Oc3ccc4c(c3)OCO4)cc2)cn1`, for which the “tubulin polymerization end-point dOD” value is -8.44%.

Regarding `COc1ccc2nc(SCC(=O)NCCc3ccc(OC)c(OC)c3)c(C)cc2c1`, the “tubulin polymerization end-point dOD” value was -15%.

On to `N#Cc1ccsc1NC(=O)C1COc2ccccc2C1` (centres undefined), for which the “tubulin polymerization end-point dOD” value was -10.4%.

`O=C(Nc1ccc(Cl)cc1)N(Cc1cc2cc3c(cc2[nH]c1=O)OCCO3)CC1CCCO1` (centres undefined): the “tubulin polymerization end-point dOD” value was -20.7%.

With `CCOC(=O)c1[nH]c(C)c(C(=O)c2cc(F)ccc2F)c1C`, the “tubulin polymerization end-point dOD” value came out at 5.16%.

In the case of `O=C(N/N=C/c1ccc2c3c(cccc13)CC2)C1COc2ccccc2O1` (centres undefined), the “tubulin polymerization end-point dOD” value is 28.5%.

With `Cc1cc2cc(CN(CC3CCCO3)C(=S)Nc3ccccc3)c(=O)[nH]c2cc1C` (centres undefined), the “tubulin polymerization end-point dOD” value was -20.3%.

In the case of `Cc1ccc(NC(=O)c2cc(F)c(Cl)cc2Cl)nc1`, the “tubulin polymerization end-point dOD” value was -57.6%.

Turning to `COc1ccc(/C(C)=N/Nc2cc[nH+]c3cc(Cl)ccc23)cc1OC`, the “tubulin polymerization end-point dOD” value amounted to 3.81%.

Turning to `COc1cc2c(cc1OC)C(c1cccs1)N(C(=O)Nc1ccc(Cl)cc1)CC2` (centres undefined), the “tubulin polymerization end-point dOD” value was 70.5%.

In the case of `Cc1ccccc1NC(=O)CSc1nc2cc3c(cc2cc1C)CCC3`, the “tubulin polymerization end-point dOD” value was determined as 69.3%.

Regarding `Cc1cc2c(cc(C(=O)OCC(=O)NCc3ccco3)n2C)s1`, the “tubulin polymerization end-point dOD” value turned out to be 39.4%.

As to `C/C(=N\NC(=O)c1cccc(F)c1)c1ccc(Br)s1`, the “tubulin polymerization end-point dOD” value turned out to be 9.02%.

In the case of `CCS(=O)(=O)N1CCc2cc(C3=NN=C(NCc4ccc5c(c4)OCO5)SC3)ccc21`, the “tubulin polymerization end-point dOD” value came to 227%.

Regarding `Cn1c(C(=O)Nc2ccc(-c3nccs3)cc2)cc(Br)c1Br`, the “tubulin polymerization end-point dOD” value is 15.5%.

Take `C=CCc1ccccc1OCC(=O)N/N=C\c1ccc(Cl)cc1`: the “tubulin polymerization end-point dOD” value is -25.9%.

Consider `O=c1[nH]c(CSc2nnc(C3CC3)n2C2CC2)nc2sc(-c3ccccc3)cc12`, for which the “tubulin polymerization end-point dOD” value turned out to be 31.8%.

For the molecule `O=c1[nH]c(/C=C/c2ccccc2)nc2sc3c(c12)CCCC3`, the “tubulin polymerization end-point dOD” value is -32.9%.

In the case of `Cc1ccc(/C=N/NC(=O)C2COc3ccccc3O2)s1` (centres undefined), the “tubulin polymerization end-point dOD” value amounted to 5.76%.

For `Cc1cnc(C(=O)Nc2ncc(Cc3ccc(C)c(Cl)c3)s2)cn1`, the “tubulin polymerization end-point dOD” value was -19.2%.

`O=C(N/N=C/c1cccs1)c1n[nH]c2c1CCC2`: the “tubulin polymerization end-point dOD” value came to 12.9%.

Regarding `Cc1cc2cc3c(cc2nc1SCC(=O)NC(C)(C)C)CCC3`, the “tubulin polymerization end-point dOD” value was 63.4%.
